Test results published in the OligoGym collection.

Each sequence was assayed against NPSR1 (assay: pooled miR-30 sensor sort-seq; sequence = guide strand). Settings: shRNA.
Note: reference of the scale not given here.

Sequence | sensor-assay potency score (higher = more potent)
TTTGCCTTTGAGATGAGTCCTC | 0.0754
TACCCTTCCAGTTCTCTCGTTG | 0.107
TTCTTCTTTCTCCTCCATGTGG | -0.829
TAGAGCAGCACAACCTGCAAAT | -0.941
TAGCGCAGCCTCCTGGAGCTGA | -0.612

The sequences below were run against NR3C1 in the same assay as above. Settings: shRNA.

Sequence | sensor-assay potency score (higher = more potent)
TAGAATATTGACACACTTGAAT | -0.527
TTGAGCGTAGTCATGATCCTCC | 0.514
TAGAAAAAACTGTTCGACCAGG | -0.371
TTGAAGAAAACTTTACAGCTTC | 0.56
TTTTCTTCGAATTTTATCGATG | -1.06
TTACATTGGTCGTACATGCAGG | -0.108
TGACTTATTATTGACAACGAAG | -1.46
TTGACAAAACCAGATCTCCATT | -1.1
TTCAGGTTCAATAACCTCCAAC | -0.915
TTCATCTATCAACAGGTCTGAT | -0.68
TTCACCTACAGCTACAGTCAGG | -1.07
TAGGGTTTTATAGAAGTCCATC | -1.08

What follows are sequences tested against NR4A3 in the same assay as above. Settings: shRNA.

Sequence | sensor-assay potency score (higher = more potent)
TAAGTAATGTCTGATCTTCTTT | -0.546
TGGTCTTTTAAACTGCTTGTGA | -0.937
TAATGTCTGATCTTCTTTGGGG | 0.115
TTTTTCTGCACTGTTCTCTTGA | 0.598
TCCAACACTGAGACACTTCTGA | -0.139
TAAACTGCTTGTGATCTTGTTG | -0.255
TTGCATAGCTCTTCGACTCTCT | 0.177
ATCGACAGTACTGACATCGGTT | -0.324
TCTTGTTGCATAGCTCTTCGAC | -0.437
TTGAAGTACATGGAGGTGCTGG | -0.481
TATCTGTACGGACAACTTCTTT | -1

The sequences below were run against NRGN in the same assay as above. Settings: shRNA.

Sequence | sensor-assay potency score (higher = more potent)
TAGAATGTCGTCGTCCGGCTTG | -0.236
TCGTCGTCCGGCTTGGAGCAGG | -0.878
TATCTTCTTCCGCGCCATGTGG | -1.11
TCTTTATCTTCTTCCGCGCCAT | -0.595
TTTGCATAAACAAGAGAGCTGG | -0.297
TTTAGCTGCGCACAGAACGAAA | -1.54
TGTCTAGAATGTCGTCGTCCGG | -1.75
TTGCATAAACAAGAGAGCTGGA | 0.0661
TCTAGAATGTCGTCGTCCGGCT | -0.833
TTTCTTTAAGTGAGTGTGCTTG | -0.361
TTTATCTTCTTCCGCGCCATGT | -1.14
TATTGTTCACATTCCAACCCAG | -0.138
